# Only some compounds are listed: those with a hit (about 2.4% of all), similar ones and a draw of the others.
# Hck-Nef inh: inhibitors of Nef-activated human Hck kinase, primary screen, biochemical, Z-Lyte FRET, 384-well, Hck-YEEI | inhibition, % at 20 µM | Recombinant Hck-YEEI plus Nef, Z-Lyte FRET kinase assay | Tyrosine-protein kinase HCK (Homo sapiens), P08631 | 220,000 tested, 0.68% active;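 active = Hck-Nef kinase inhibition above about 50%, limit read from the data; inactive = inhibition below that limit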;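 note: 0% = DMSO with Hck plus Nef and 100% = Hck alone without Nef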
# EP2 mod: EP2 receptor modulators, cAMP readout, primary screen, cell-based, HTRF cAMP, PGE2 stimulation; Prostaglandin E2 receptor EP2 subtype (Homo sapiens), P43116; EP2-expressing cells, cAMP HTRF FRET, PGE2 co-stimulation; induction, % at 25 µM; 260,000 tested, 0.83% active; AID 940, 2007;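 active = compounds whose cAMP rise, as percent of the full-agonist control response, exceeds 60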;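 note: rat C6 glioma line stably carrying human EP2 under a CMV promoter; the protocol text gives 20 µM as final concentration; 100% = response of wells given 1 µM PGE2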
# Arbovirus anti: antivirals against arbovirus infection, primary screen, cell-based, full library, 10K replicate subset; arbovirus infection cell-based antiviral screen; 200,000 tested, 0.37% active; inhibition, % at 10 µM; in the data active = inhibition above about 30%
# p97 ATPase inh: inhibitors of human p97 ATPase, primary screen, biochemical; inhibition, % at 8 µM; Transitional endoplasmic reticulum ATPase (Homo sapiens), P55072; recombinant p97 ATPase, Kinase-Glo ATP luminescence, 3 h; 220,000 tested, 0.42% active; in the data active = inhibition above about 15%;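 note: 0% = DMSO vehicle and 100% = wells lacking enzyme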
# PGE2 EP2 inh: human EP2 receptor antagonists, primary screen, TR-FRET cAMP, C6 glioma cells | Prostaglandin E2 receptor EP2 subtype (Homo sapiens), P43116 | C6 glioma cells expressing human EP2; cells stimulated with saturating PGE2 | inhibition, % at 25 µM | 260,000 tested, 0.52% active | AID 1422, 2008;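 active = percent inhibition above 40 after rounding to a whole number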;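 note: rat C6 glioma host cells with rolipram phosphodiesterase inhibitor present; the protocol text gives 20 µM as final concentration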
# EP2 cAMP induct: cAMP induction in EP2, EP4, beta2-AR and parental cells, confirmation, counter-screen for EP2 modulator project, cell-based, five parallel assays, C6 glioma, HEK293; shares compounds with EP2 mod; cAMP HTRF induction; plus low (about EC15) PGE2 agonist; calls only at 20 µM (by protocol); 1,300 tested, 47% active;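 active = cAMP induction above 50% in the main assay while under 30% in all four parallel counter assays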;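 note: rat C6 glioma cells stably expressing human EP2 receptor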
# Active calls of the source: *; i = inactive; · = not tested or not shown; + = active, no number.
SMILES,Hck-Nef inh,EP2 mod,Arbovirus anti,p97 ATPase inh,PGE2 EP2 inh,EP2 cAMP induct
O=C(Cc1ccc(Br)cc1)Nc1ccccc1Sc1ccccc1,0.2,68.1*,-9.6,-2.5,-0.5,+
O=C(N=C1SCC(=O)N1c1ccccc1Cl)c1ccco1,2.3,48.3,-1.0,4.6,5.0,·
COc1cccc(NC(=O)Cn2nc(-c3ccco3)cc(N)c2=O)c1,·,-4.8,·,·,7.2,·
Cc1cc(C)nc(N2CCCC(C(=O)Nc3cccc(F)c3)C2)n1 (stereo unspecified),·,-42.9,·,·,11.7,·
CCOC(=O)CSc1nc(Cc2ccccc2)nc2ccccc12,22.2,70.4*,-5.8,0.0,10.1,+
CCc1ccc(OCc2n[nH]c(=S)n2C(C)CCCC(C)C)cc1 (stereo unspecified),3.8,68.8*,-9.4,-4.1,4.4,+
C=CCN1CCN(C(c2cc(OC)ccc2OC)c2nnnn2Cc2ccccc2)CC1 (stereo unspecified),·,-35.1,·,·,4.5,·
O=C(Cc1ccc(F)cc1)Nc1ccccc1Sc1ccccc1,1.9,82.7*,-1.7,2.2,1.8,+
O=C1CC(O)(c2ccccc2)C(c2ccccc2)=C1c1ccccc1 (stereo unspecified),8.7,76.1*,-2.7,3.4,10.4,+
CN1CCCN(C(=O)c2cc(=O)[nH]c3ccccc23)c2nc3ccccc3nc21,0.9,15.4,2.5,2.5,12.1,·
CC(C)n1c(SCC(=O)Nc2nc(C(C)(C)C)cs2)nc2c1c(=O)n(C)c(=O)n2C,·,57.1,·,·,18.3,·
CCOc1ccccc1-c1nc2c(C(C)(C)C)nn(C)c2c(=O)[nH]1,16.9,84.1*,4.0,8.3,15.4,+
C(=N/n1c2ccccc2c2ccccc21)/c1ccco1,2.0,65.0*,14.2,-1.3,12.0,+
CSCCC1NC(=O)N(CC(=O)N2N=C(c3ccc(Cl)cc3)CC2c2ccco2)C1=O (stereo unspecified),21.7,-0.1,-5.9,1.5,5.5,·
C=CCn1c(SCCC#N)nnc1-c1ccc2[nH]c(C)c(C)c2c1,·,-79.3,·,·,12.5,·
Cc1nc(NC(C)c2ccccc2)c2c3c(sc2n1)CCC3 (stereo unspecified),-3.2,70.9*,-6.2,-5.3,7.4,i
CN(C)Cc1c(-c2ccc(Cl)cc2)nc2ccccn12,-16.9,-17.9,3.4,-2.7,11.0,·
Cc1ccc2nc3c(cc(C(=O)NCC4CCCO4)c(=N)n3C(C)C)c(=O)n2c1 (stereo unspecified),·,-23.2,·,·,8.8,·
CCOC(=O)c1c(NC(=O)c2ccn(CC)n2)sc2c1CCCC2,0.7,60.3,4.0,-10.9,10.8,i
O=C(c1ccc(F)cc1)[C@H]1CCCN(C(=O)c2ccn[nH]2)C1,·,-26.2,·,·,4.8,·
COc1ccccc1NC(=O)C1=C(C)NC2=C(C(=O)CC(C)(C)C2)C1c1ccc(OC)c(OC)c1 (stereo unspecified),·,-2.1,·,·,6.0,·
CCC(c1nnnn1C1CCCC1)N(Cc1cccs1)Cc1cc2cc(C)ccc2[nH]c1=O (stereo unspecified),2.0,84.1*,-17.9,3.9,8.6,i
C=CCc1cc(C=O)cc(OC)c1OCc1c(Cl)cccc1Cl,0.2,91.7*,-15.5,-3.4,8.1,+
CSc1nc(Sc2ccccc2)c2ccccc2n1,0.7,78.8*,-7.7,0.8,13.7,i
Cc1cc(C)cc(OC2CCCCC2NS(=O)(=O)c2ccccc2)c1 (stereo unspecified),3.3,65.2*,-5.8,-0.8,7.9,+
SMILES,Hck-Nef inh,EP2 mod,Arbovirus anti,p97 ATPase inh,PGE2 EP2 inh,EP2 cAMP induct
O=C(COc1ccccc1)Nc1ccccc1N1CCN(c2ccccc2)CC1,1.1,72.9*,-3.2,-0.8,8.3,+
Clc1ccc(-c2ccc(/C=N/Nc3cc(N4CCOCC4)nc(N4CCOCC4)n3)o2)cc1,20.7,107.7*,-27.0,0.9,5.0,+
COc1ccccc1/C=N/N(C(C)=O)c1nc(-c2ccc(F)cc2)cs1,1.6,73.2*,15.3,-1.6,3.2,i
CCC(C)(C)NC(=O)C(c1ccc(C)o1)N(C(=O)Cn1nnc2ccccc21)c1ccc(F)cc1 (stereo unspecified),·,44.9,·,·,6.2,·
Cc1cc(C)c2cc(CN(Cc3cccs3)C(=O)Nc3ccccc3)c(=O)[nH]c2c1,·,-42.7,·,·,10.9,·
O=C(Nc1ccccc1)c1nn(-c2cccc(C(F)(F)F)c2)ccc1=O,14.3,83.8*,-6.7,-2.7,8.3,+
COc1ccccc1C1c2[nH]c3ccccc3c2CCN1Cc1cnc(C)s1 (stereo unspecified),7.7,80.2*,0.8,-6.9,7.8,+
Cc1[nH]n(-c2ccccc2)c(=O)c1C(C[N+](=O)[O-])c1ccccc1Cl (stereo unspecified),-2.6,8.0,3.4,5.6,6.3,·
CCOC(=O)c1c(-c2ccc(C)cc2)csc1NC(=O)CCN1CCOCC1,0.1,89.8*,26.0,-2.8,5.5,+
CNC[C@H](O)c1ccc(O)c(O)c1,0.1,86.0*,-1.4,-4.4,10.5,i
Cc1onc(-c2c(F)cccc2Cl)c1C(=O)ONC(=O)c1ccccc1,12.6,-14.2,·,-1.1,7.0,·
CCOC(=O)Cc1csc(NC(=O)CSc2cc(C)c3ccc(C)c(C)c3n2)n1,·,24.1,·,·,5.7,·
FC(F)(F)c1cc(CO[C@H]2CCCN[C@H]2c2ccccc2)cc(C(F)(F)F)c1,·,68.0*,·,·,13.8,i
COc1cc(/C=C2\SC(=S)N(Nc3ncc(C(F)(F)F)cc3Cl)C2=O)ccc1O,2.6,65.8*,-6.2,1.5,7.3,i
C=CCn1c(=S)[nH]c2sccc2c1=O,20.8,52.9,-7.3,5.9,18.0,i
Cc1ccccc1NC(=S)N(Cc1ccco1)C(C)c1cccs1 (stereo unspecified),-31.4,50.5,1.2,0.1,4.9,i
COC(=O)c1c(NC(=O)c2cccnc2)sc2c1CCC(C)C2 (stereo unspecified),·,41.7,·,·,2.1,·
Oc1ccc(/C=N\Nc2cc(N3CCOCC3)nc(N3CCOCC3)n2)c(O)c1,-2.0,-8.2,-14.7,10.7,3.8,·
CNC(=O)NC(=O)CSc1nc(-c2cccs2)c(C#N)c(=O)[nH]1,21.7,79.3*,2.3,8.1,16.0,i
O=C1/C(=C/c2ccco2)SC(=S)N1C1CCS(=O)(=O)C1 (stereo unspecified),20.3,-26.9,14.2,5.0,6.1,·
Cc1noc2ncnc(Sc3c(Cl)cccc3Cl)c12,0.7,66.1*,-1.8,3.6,22.9,i
C#CCN1C(C)=C(C(=O)OC)C(c2cccc([N+](=O)[O-])c2)C(C(=O)OCC)=C1C (stereo unspecified),·,51.6,·,·,8.8,i
COC(=O)c1c(N)sc(C(=O)Nc2cc(C)ccc2C)c1C,·,-22.8,·,·,24.9,·

# Compound activity as filed in PubChem.
